# Source: PubChem BioAssay
# Only some compounds are listed: those with a hit (about 9.2% of all), similar ones and a draw of the others.
# FLuc modulator – firefly luciferase modulation, counter-screen for miR-21 project | purified FLuc, Km substrates, luminescence inhibition | Potency, µM (series often up to 57.5 µM), most hits filed as inhibitors | actives 6.9% (n = 360,000) | AID 588342; further: nearly all actives have a fitted effect of over 55% in size
# Target sequence (P08659 whole entry, looked up): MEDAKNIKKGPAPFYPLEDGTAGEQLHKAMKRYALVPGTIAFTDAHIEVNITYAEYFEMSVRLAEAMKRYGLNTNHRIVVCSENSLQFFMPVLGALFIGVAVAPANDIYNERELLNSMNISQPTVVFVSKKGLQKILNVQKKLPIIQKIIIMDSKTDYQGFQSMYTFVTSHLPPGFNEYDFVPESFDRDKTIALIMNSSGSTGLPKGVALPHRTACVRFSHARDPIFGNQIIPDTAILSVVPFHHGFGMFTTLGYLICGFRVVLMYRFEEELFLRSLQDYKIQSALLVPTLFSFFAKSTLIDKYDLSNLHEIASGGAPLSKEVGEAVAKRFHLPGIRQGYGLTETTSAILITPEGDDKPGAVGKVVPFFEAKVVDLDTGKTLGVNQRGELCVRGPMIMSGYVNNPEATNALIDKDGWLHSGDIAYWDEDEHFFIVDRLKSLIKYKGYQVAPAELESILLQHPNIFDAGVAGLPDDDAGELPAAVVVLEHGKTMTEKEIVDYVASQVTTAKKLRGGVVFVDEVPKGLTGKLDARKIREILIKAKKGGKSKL
#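 Biochemical qHTS of compounds, final roughly 60 µM downward over six points, against 10 nM purified firefly luciferase using Km concentrations of substrates (10 uM D-luciferin, 10 uM ATP) in Tris acetate pH 7.5 buffer; luminescence output.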
# Rab9 prom act – activators of Rab9 promoter | Huh7 Rab9 promoter-luciferase reporter, luminescence, 24 h | AID 485297 | actives 2.8% (n = 320,000) | Potency, µM (doses to about 9.22 µM), usual class: activators; further: nearly all actives have a fitted effect of over 60% in size
#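 Promoter activation is measured as luciferase luminescence in Huh7 cells stably transfected with a Rab9 promoter–luciferase construct, following 24 h compound exposure at 37 °C and 10 min reagent incubation at ambient temperature.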
# ELG1 genotoxic – inducers of genotoxicity in HEK293T ELG1-luciferase cells | HEK293T ELG1-luciferase reporter, luminescence, 16 h | Potency, µM (highest dose often 46 µM), hits mostly activators | actives 1.3% (n = 330,000); further: nearly all actives have a fitted effect of over 60% in size
#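 Luminescence read-out: rising ELG1-luciferase signal, reflecting elevated ELG1 protein under genetic stress, flags genotoxic compounds. Cells were treated for 16 hr at 37 °C before ONE-Glo detection.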
# NPC1 promoter act – NPC1 promoter activation | Potency, µM (top dose mostly 9.22 µM), most hits filed as activators | actives 2.4% (n = 320,000) | AID 485313 | Huh7 NPC1 promoter luciferase reporter, 24 h; further: nearly all actives have a fitted effect of over 60% in size
#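 Stably transfected Huh7 (NPC1 promoter→luciferase), 1500 cells/well in Opti-MEM + 10% FBS, 2 h settle, then compound 24 h at 37 °C. Luminescence after 10 min with Amplite reagent.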
# SMN2 splice up – enhancers of SMN2 splice variant expression; HEK293 SMN2-luciferase splicing reporter, luminescence, 30-36 h; Potency, µM (series often up to 46.1 µM), actives largely listed as activators; actives 2.8% (n = 210,000); further: nearly all actives have a fitted effect of over 55% in size
#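 qHTS luciferase splicing reporter: luminescence rises when SMN2 exon 7 is included in transfected HEK293 cells. Compound exposure lasted 30-36 h at 37C, with 4.5 mM final sodium butyrate as control, followed by a ONE-Glo read.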
# ELG1 DNA repair – inhibitors of ELG1-dependent DNA repair in HEK293T cells; HEK293T ELG1-luciferase reporter, luminescence, 16 h; DNA damage induced by 5-fluorouridine; Potency, µM (top dose mostly 46.1 µM), most hits filed as inhibitors; actives 2.3% (n = 330,000); further: nearly all actives have a fitted effect of over 55% in size
#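 DMSO vehicle served as the neutral condition. Each well held 2,000 cells given 5-fluorouridine plus compound; after 16 hr at 37 °C/5% CO2, ONE-Glo was added and luciferase measured 30 min later.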
# Numbers stand for hits; 0 = inactive; ? = inconclusive; - = no result shown; [ ] = another dose, or the depositor's remark. The call rests on the fitted dose curve; in most records, active means well fitted curve in the direction sought with a large enough effect; inconclusive means small, poorly fitted or top-dose-only effect, or another doubt; inactive means no such curve, though single readings can be large; an effect the other way counts as inactive or inconclusive.
SMILES,FLuc modulator,Rab9 prom act,ELG1 genotoxic,NPC1 promoter act,SMN2 splice up,ELG1 DNA repair
Cc1ccc2nc(C(F)(F)F)c(C#N)c(N)c2c1,0,0,0,0,14.1µM,?
CCOC(=O)N1CCC(N2C(=O)c3ccccc3C2Nc2ccc3c(C)cc(=O)oc3c2)CC1 (stereo not given),0,0,0,0,0,?
Cc1c(NC(=O)c2ccc3c4c(cccc24)CC3)c(=O)n(-c2ccccc2)n1C,0,0,0,0,0,?
CCC(CO)Oc1cc(NC(=O)c2ccccc2F)c2ncn(C(C)C)c2c1 (stereo not given),-,-,0,-,-,5.2µM
CC(C)(C)C(=O)NC1CC(=O)N(c2ccc3c(c2)OCCO3)C1 (stereo not given),0,-,-,-,-,-
c1ccn2cc(CSc3nnc4ccccn34)nc2c1,13µM,1µM,10µM,3.5µM,0,?
O=c1oc(Nc2cccc(F)c2)nc2ccccc12,?,2.24µM,18.4µM,2.24µM,?,?
COc1ccc(NC(=O)COc2cc(C)cc(C)c2)cc1S(=O)(=O)N1CCCCC1,0,0,?,0,-,0
Cc1cccc(Cn2c(CNS(=O)(=O)c3ccc(C(C)C)cc3)nc3cccnc32)c1,0,-,-,-,-,-
CCS(=O)(=O)c1ccc(O)c(NC(=O)COc2ccc(OC)cc2)c1,?,0,0,0,0,0
COc1cc(C(=S)N2CCOCC2)ccc1OS(=O)(=O)c1ccc(NC(C)=O)cc1,0,0,0,0,0,12µM
CCC(=O)Nc1ccc2c(c1)ncn2C,0,0,0,0,0,0
c1ccc2nc(-c3nc4ccccc4[nH]3)ccc2c1,0.3µM,0.63µM,-,2.8µM,0.4µM,?
COC(=O)c1ccc(/C=C/c2ccc3cccc(OC)c3n2)cc1,5.4µM,0,0,0,0,?
CCc1ccc(NC(=O)C2(c3cccs3)CCOCC2)cc1,0,-,-,-,-,-
CC(C)(C)Nc1nc(Cl)nc(Nc2ccccc2)n1,7.6µM,?,?,?,-,?
O=C(CCc1nc2ccccc2s1)Nc1ccccc1,?,0,0,0,0,0
CN(C)c1ccc(-c2cncnc2NCc2cccs2)cc1,-,-,-,-,0,-
Cc1ccc(C)c(Oc2coc3cc(OCC(=O)Nc4ccccc4C(C)C)ccc3c2=O)c1,0,0,0,0,0,26µM
CC1CCN(C(=O)C2CCCN(S(=O)(=O)c3ccc4c(c3)CC(C)N4C(=O)C3CC3)C2)CC1 (stereo not given),0,0,0,0,-,0
COc1ccc(C(NC(=O)C(C)C)c2ccc3cccnc3c2O)cc1 (stereo not given),0,0,0,0,-,2.3µM
CCOc1ccc(NC(=O)Cn2cc(C(=O)c3ccc(CC)cc3)c(=O)c3ccc(C)nc32)cc1,0,-,-,-,-,-
CC(C)C(N)C(=O)O (stereo not given),-,-,-,-,0,-
COc1cc(NC(=O)c2ccc(OCc3c(C)noc3C)c(OC)c2)cc(OC)c1,-,-,0,-,-,21µM
CC(=O)c1c(C)[nH]c(C(=O)Nc2ccc(Cl)c(S(=O)(=O)N(C)C)c2)c1C,17µM,3.2µM,18µM,3.5µM,11µM,?
SMILES,FLuc modulator,Rab9 prom act,ELG1 genotoxic,NPC1 promoter act,SMN2 splice up,ELG1 DNA repair
O=C(NC1CC(=O)N(c2cccc(F)c2)C1)c1ccc(S(=O)(=O)N2CCCC2)cc1 (stereo not given),0,-,-,-,-,-
COc1ccc(N2CC(C(=O)N[C@@H](CC(C)C)C(=O)NC3CCCCC3)CC2=O)cc1 (stereo not given in full),0,0,0,0,-,0
CC1=C(C(=O)Nc2ccccc2C(=O)N2CCC(C)CC2)SCCO1,0,0,0,0,-,0
OCCNc1nc(Nc2ccccc2)nc2ccccc12,?,0,0,0,0,0
CN(CC(=O)Nc1cccc(F)c1)C(=O)c1ccc2c(c1)CC(c1ccccc1)OC2=O (stereo not given),0,0,0,0,-,?
CC(=O)Nc1ccc2oc(-c3ccccc3)nc2c1,7.57µM,2.51µM,?,1.26µM,10µM,?
COc1cccc(Nc2nc(C)nc3c2oc2ccccc23)c1,?,0,0,0,-,0
Cc1ccc(CNC(=O)CSc2ncc3c(n2)-c2cc(Cl)ccc2N(C)S3(=O)=O)cc1,0,-,-,-,-,-
COc1ccc2[nH]c3c(c2c1)CCN1C(=O)C(CC(=O)NCCCn2ccnc2)C[C@H](C(=O)N2CCCCC2)[C@@]31CCc1ccccc1 (stereo not given in full),-,-,0,-,-,0
CCOC(=O)CNC(=O)CSc1nc(-c2ccccc2)ns1,?,0,0,0,0,0
c1ccc(CCn2nnc3ccccc32)cc1,11µM,3.2µM,?,3.2µM,-,?
CCC(C)S(=O)(=O)c1oc(-c2cccs2)nc1S(=O)(=O)c1ccccc1 (stereo not given),-,-,-,-,0,-
O=C(Nc1ccccc1)Nc1nc(-c2ccccc2)cs1,?,0,0,0,-,0
O=c1c2sc(-c3ccccc3)cc2nc2n1CCC2,1.3µM,0.45µM,?,0.56µM,2.2µM,?
CCOc1ccc(CCNC(=O)c2cc3c(C)nccc3[nH]c2=O)cc1OCC,0,0,0,0,-,21µM
CCc1cccc(NC(=O)CSc2nc3ccccc3nc2N2CCCCC2)c1,0,-,-,-,0.5µM,-
CSc1ccc(/C=N/NC(=O)c2cccs2)cc1,1.7µM,1.8µM,?,2.2µM,-,?
COc1cccc(/C=C/C(=O)OCC(=O)c2ccc3c(c2)NC(=O)CO3)c1OC,0,0,0,0,0,?
CC(=O)Nc1ccc(NC(=O)c2cc(=O)c3cc(C)c(C)cc3o2)cc1,2.7µM,0,0,0,-,0
Cc1cccc(C)c1OC(=O)CSc1nnc(-c2cccs2)o1,0,-,-,-,-,-
Cc1c(C(=O)Nc2nnc(C(F)(F)F)s2)oc2ccccc12,10.7µM,?,0,?,0,0
O=C(Nc1cc(Cl)cc(Cl)c1)c1cc(S(=O)(=O)N2CCc3ccccc3C2)ccc1F,0,-,-,-,-,-
O=C(O)CCC(=O)Nc1ccccc1C(=O)Nc1ccccc1,0,0,0,0,0,?
COc1ccccc1NS(=O)(=O)c1cccc(C(=O)N/N=C/c2ccccc2OCC(=O)O)c1,0,0,0,0,0,0
COc1ccc(CN(C(=O)CSc2nnc(-c3ccc(F)cc3)o2)c2ccc(F)cc2)cc1,0,0,0,0,0,?
CCCN(C(=O)Cn1nc(C)c([N+](=O)[O-])c1C)c1c(N)n(Cc2ccccc2)c(=O)[nH]c1=O,0,0,0,0,-,0
Cc1cc(C(=O)COC(=O)c2ccc(F)cc2F)c(C)n1C1CC1,0.38µM,2.8µM,?,2.5µM,-,?
O=C(CNc1ccccc1Cl)c1ccc(Br)cc1,17µM,0,0,0,-,0
CCOc1ccc(S(=O)(=O)N2CCC(N3CCN(Cc4ccc(C)cc4)C(=O)C3=O)CC2)cc1,0,-,-,-,-,-
